Shown are actives, neighbours in structure and some others; about 3.4% of the full set was active somewhere.
esBAF inh = inhibitors of esBAF chromatin remodeling in mouse ES cells | Bmi1-luciferase knock-in reporter, 24 h; 100% = twice the neutral-well signal | reporter increase, % at 12.5 µM | hit rate 2% among 350,000 | AID 602393; in the data active means activation above about 40%; inconclusive means no clear call, values can overlap the other calls;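 further: a rise in the Bmi1 reporter signal indicates esBAF inhibition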
miR122 inh = inhibitors of miR-122 in Huh7 cells. Huh7 miR-122 Renilla luciferase sensor, 48 h; neutral wells = 0, positive control = 100. activation (reporter increase), % at 12.5 µM. hit rate 0.3% among 340,000;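 active means mean replicate activation score at least 90 and every replicate individually at or above 90; inconclusive means only one of the two criteria met; inactive means neither criterion met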;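 further: higher luciferase means less miR-122 activity so hits act as miR-122 inhibitors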
Wnt bcat act = activates Wnt/beta-catenin signaling in a reporter cell assay; hit rate 1.2% among 300,000; AID 743398; activator, plate reader; activation, % at 9.35 µM; in the data active means activation above about 30%, passing the limit was not always enough; inconclusive means no clear call, values can overlap the other calls
MITF TRPM1 HTS = MITF TRPM1 promoter activation in melanoma cells. SK-MEL-5 TRPM1-promoter luciferase, 24 h; % of positive control, neutral wells = 0. hit rate 0.75% among 300,000. activation, % at 12.5 µM;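 active means mean activation of at least 80% with every replicate also reaching 80%; inconclusive means mean reaches 80% but some replicate falls short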
Env fusion inh = blocks HIV Env-driven cell-cell fusion. HeLa-JRFL Env/CEM21 cell fusion, luciferase. inhibition, % at 12.3 µM. hit rate 1.1% among 360,000. AID 651610;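 active means mean replicate inhibition score of at least 50 and every replicate individually at or above 50; inconclusive means only one of the two criteria met; inactive means mean below 50 and not all replicates reaching 50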
Numbers stand for hits; – = inactive; ? = inconclusive; · = not tested or not shown; [ ] = another dose, or the depositor's remark.

SMILES	esBAF inh	miR122 inh	Wnt bcat act	MITF TRPM1 HTS	Env fusion inh
COC(=O)C[C@H]1C[C@@H]2c3cc(NC(=O)c4cccnc4)ccc3O[C@@H]2[C@H](CO)O1	–	–	·	·	–
CC(c1ccccc1)c1nnc(NC(=O)Nc2ccccc2)s1 (configuration not stated)	–	–	–	–	–
CN1CCN(C(=O)c2cc3ccccc3[nH]2)CC1	–	–	–	–	–
COc1ccc(NC(=O)Nc2ccc3nonc3c2)cc1	·	–	38.6	·	–
CC(C)CN1C(=O)c2ccc(NC(=O)c3ccccc3F)cc2C1=O	47	–	·	–	–
COc1ccc(NS(=O)(=O)c2cc(Br)cc3c2N(C(C)=O)CC3)cc1	·	189	–	–	–
O=c1oc2cc(O)ccc2cc1-c1ccccc1	–	–	–	–	–
c1cncc(-c2nc3c(ccc4ccccc43)[nH]2)c1	52	–	–	–	·
O=C1Cc2c([nH]c3ccc([N+](=O)[O-])cc23)-c2ccccc2N1	·	·	–	–	96
C[C@H](CO)N1C[C@H](C)[C@@H](CN(C)S(=O)(=O)c2ccccc2)Oc2ccc(NS(C)(=O)=O)cc2CC1=O	–	–	·	·	–
COc1ccc(/C=C/C(=O)c2ccccc2O)cc1	87	–	·	141	·
O=C(CSc1nnc(-c2ccncc2)o1)Nc1cc(Cl)ccc1C(=O)O	–	–	–	–	–
O=C(/C=C/Nc1ccccc1O)c1ccco1	·	·	52.3	–	–
CO[C@@H]1CN(C)C(=O)c2cc(NS(=O)(=O)CC(F)(F)F)ccc2OC[C@@H](C)N(C(=O)NC(C)C)C[C@@H]1C	–	·	·	·	–
COc1cccc(-c2ccc3c(c2)[C@H]2[C@H](CCN2S(=O)(=O)c2ccccc2OC)[C@@H](CO)N3)c1	–	–	·	·	·
O=C(c1ccc(Br)cc1)c1cc([N+](=O)[O-])ccc1N1CCCCC1	–	185	·	·	–
O=C(C[C@@H]1C[C@@H]2c3cc(NC(=O)Nc4ccc(C(F)(F)F)cc4)ccc3O[C@@H]2[C@@H](CO)O1)NC1CCCCC1	–	–	·	·	?
CC(=O)c1ccc(NS(=O)(=O)c2cc3c(cc2C)N(C)CCO3)cc1	–	–	–	–	–
Nc1cc(C(=O)c2ccccc2)ccc1N1CCOCC1	52.0	–	?	·	–
C[C@@H]1CN([C@H](C)CO)C(=O)c2cccc(NS(C)(=O)=O)c2O[C@H]1CN(C)C(=O)Nc1ccccc1	–	–	·	·	·
O=C(Nc1ccc2c(c1)Cc1ccccc1-2)c1ccccc1F	·	·	49	·	–
c1ccc2c(c1)NC1(CCCC1)n1c-2nc2ccccc21	75	·	–	?	·
Cc1cc(/C=C2\C(=O)NN(c3ccccc3)C2=O)c(C)n1-c1ccccc1O	58	–	–	–	–
Cc1cc(O)cc2c(=O)c3ccccc3sc12	·	·	–	–	–
Cc1onc(-c2c(F)cccc2Cl)c1C(=O)OCC(=O)NC(c1ccccc1)c1ccccc1	–	–	–	–	93
SMILES	esBAF inh	miR122 inh	Wnt bcat act	MITF TRPM1 HTS	Env fusion inh
O=C(c1cc(-c2ccc(Cl)c(Cl)c2)on1)N1CCCCC1	56	–	·	104	–
Cc1cccc(/C=N\Nc2cn[nH]c(=O)c2Cl)c1	–	–	·	–	73
C[C@@H]1CN([C@@H](C)CO)C(=O)c2cccc(NC(=O)c3ccc(-c4nccs4)cc3)c2O[C@H]1CN(C)C	–	–	·	·	·
Cc1cccc2cc(COC(=O)COc3ccccc3)c(=O)[nH]c12	–	–	·	–	·
O=C(Nc1ccccn1)c1cc2cc([N+](=O)[O-])ccc2s1	·	·	–	–	–
Nc1ccc2oc(-c3ccc4nc[nH]c4c3)nc2c1	–	–	–	·	–
C[C@@H]1CCCCO[C@H](CN(C)Cc2ccc(C(F)(F)F)cc2)[C@H](C)CN([C@H](C)CO)C(=O)c2cc(NS(C)(=O)=O)ccc2O1	–	–	·	·	–
c1ccc2c(c1)CC/C2=N/Nc1nc2ccccc2[nH]1	–	–	–	82.0	–
COCC(=O)N(C)C[C@@H]1Oc2cc(C3=CCCC3)ccc2S(=O)(=O)N([C@H](C)CO)C[C@@H]1C	–	·	·	·	–

Assay outcomes deposited in PubChem by Broad Institute.
